PubChem BioAssay AID1345085 (National Center for Advancing Translational Sciences (NCATS), 2018)
Results filed as inconclusive are left out. Active and inactive are the calls of the source. Calls follow the shape of the dose curve; as a rule, active = well fitted cell-killing curve with a large enough effect; inconclusive = small, poorly fitted or top-dose-only effect, or effect the other way; inactive = no such curve, though single readings can be large or run the other way.

Tested on: C33A
Experiment: Confirmatory qHTS for gynecologic anti-cancer compounds from libraries of approved drugs and bioactive compounds; also: nearly all actives have a fitted effect of over 55% in size
Details: gynecologic cancer cell panel viability, ATPlite luminescence, 48 h; series mostly up to 57.6 µM; activity change, negative = viability loss: at the top concentration
Outline: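 Cells (1,000/well) were plated, left 16 h at 37 C/5% CO2, then given compound at 11 concentrations (1:3) from 57.5 uM to 0.977 nM for 48 h. ATPlite luminescence after 15 min at room temperature gave IC50 values.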
% is scaled to controls: 0 for no effect and ±100 for the full control effect; potency is read from the fitted curve at half-maximal effect.

Row | Compound | activity change, negative = viability loss | Potency
1 | CCCCN(CCCC)C(=O)CN1C[C@H](c2ccc3c(c2)OCO3)[C@@H](C(=O)O)[C@@H]1c1ccc(OC)cc1 | -1.91% (inactive) | –
2 | Cc1ccc(C(=O)N(CCCN)C(c2nc3cc(Cl)ccc3c(=O)n2Cc2ccccc2)C(C)C)cc1 (stereo not drawn) | – | 485 nM (active)
3 | CC1(C)[C@@H](O)CC[C@]2(C)[C@H]3C(=O)C=C4[C@@H]5C[C@@](C)(C(=O)O)CC[C@]5(C)CC[C@@]4(C)[C@]3(C)CC[C@@H]12 | 8.69% (inactive) | –
4 | COc1ccc(CCC(=O)c2c(O)cc(O[C@@H]3O[C@H](CO)[C@@H](O)[C@H](O)[C@H]3O[C@@H]3O[C@@H](C)[C@H](O)[C@@H](O)[C@H]3O)cc2O)cc1O | 11.6% (inactive) | –
5 | CCN1C[C@H](C)n2c(c(O)c3c(=O)n(Cc4ccc(F)c(Cl)c4)nc(C(=O)NC)c32)C1=O | 6.55% (inactive) | –
6 | Cc1cc(SCc2sc(-c3ccc(C(F)(F)F)cc3)nc2C)ccc1OCC(=O)O | -0.815% (inactive) | –
7 | N#CC1(c2cccc(C(=O)Nc3cc(Oc4ccc5nc(NC(=O)C6CC6)sc5n4)ccc3F)c2Cl)CC1 | -24.7% (inactive) | –
8 | CC(C)Oc1ccc(C(=O)NC(CNC(=O)CN(C)C)Cc2ccc(-c3cn4cccc(C(C)O)c4n3)cc2)cc1Cl (stereo not drawn) | -17.7% (inactive) | –
9 | CN1CCN(Cc2ccc(NC(=O)Nc3ccc(Oc4cc(NC(=O)C5CC5)ncn4)cc3)cc2C(F)(F)F)CC1 | – | 7690 nM (active)
10 | CNc1nc(Nc2ccc(C(=O)N3CCOCC3)cc2OC)ncc1Cl | 1.31% (inactive) | –
11 | CCC1C(=O)N(C)c2cnc(Nc3ccc(C(=O)NC4CCN(C)CC4)cc3OC)nc2N1C1CCCC1 (stereo not drawn) | – | 54.4 nM (active)
12 | FC(F)(F)c1ccc(/C=C/c2nc(COc3ccc(CCCCn4ccnn4)cc3)co2)cc1 | -29.5% (inactive) | –
13 | COc1cc2c(Oc3ccc(-c4cnc(Nc5ccc(F)cc5)n(C)c4=O)cc3F)ccnc2cc1OCCCN1CCOCC1 | -4.7% (inactive) | –
14 | NS(=O)(=O)c1ccc(Nc2nc(OCC3CCCCC3)c3[nH]cnc3n2)cc1 | 15.5% (inactive) | –
15 | COc1ccc(OC)c(-c2nnc3ccc(-c4ccc(OC)c(O[C@@H]5CCOC5)c4)nn23)c1 | -2.95% (inactive) | –
16 | Nc1ccccc1NC(=O)c1ccc(CNC(=O)OCc2cccnc2)cc1 | – | 5440 nM (active)
17 | CN1CCN(c2cccc(Nc3nc4c(-c5ccc(S(C)(=O)=O)cc5)cccn4n3)c2)CC1 | -10.2% (inactive) | –

Row | Compound | activity change, negative = viability loss | Potency
18 | CCN[C@H]1C[C@H](C)S(=O)(=O)c2sc(S(N)(=O)=O)cc21 | 8.15% (inactive) | –
19 | CCOc1cc2ncc(C#N)c(Nc3ccc(F)c(Cl)c3)c2cc1NC(=O)/C=C/CN(C)C | – | 8630 nM (active)
20 | CCCCc1nc2cc(/C=C/C(=O)NO)ccc2n1CCN(CC)CC | – | 1530 nM (active)
21 | CCN(CC)CCNC(=O)c1c(C)[nH]c(/C=C2\C(=O)Nc3ccc(F)cc32)c1C | – | 22400 nM (active)
22 | CCC1=CC2CN(C1)Cc1c([nH]c3ccccc13)[C@@](C(=O)OC)(c1cc3c(cc1OC)N(C)[C@H]1[C@@](O)(C(=O)OC)[C@H](OC(C)=O)[C@]4(CC)C=CCN5CC[C@]31[C@@H]54)C2 (stereo partly drawn) | – | 211 nM (active)
23 | Cc1cc(Nc2nc(N[C@@H](C)c3ccc(F)cc3)c(C#N)cc2F)n[nH]1 | -15% (inactive) | –
24 | CCc1nc(C(N)=O)c(Nc2ccc(N3CCC(N4CCN(C)CC4)CC3)c(OC)c2)nc1NC1CCOCC1 | -16.8% [at 45.6 µM] (inactive) | –
25 | COc1ccc2c(c1OC)C(=O)O[C@@H]2[C@H]1c2c(cc3c(c2OC)OCO3)CCN1C | 11.5% (inactive) | –
26 | CCCS(=O)c1ccc2nc(NC(=O)OC)[nH]c2c1 (stereo not drawn) | -5.48% (inactive) | –
27 | CCc1cccc(CC)c1NC(=O)N1Cc2[nH]nc(NC(=O)c3ccc(N4CCN(C)CC4)cc3)c2C1 | 8.99% (inactive) | –
28 | O=C(CCCCCCC(=O)Nc1ccccc1)NO | – | 3430 nM (active)
29 | CC(Oc1cc(-n2cnc3ccc(CN4CCN(C)CC4)cc32)sc1C(N)=O)c1ccccc1C(F)(F)F (stereo not drawn) | – | 5440 nM (active)
30 | CCC1C(=O)N(C)c2cnc(Nc3ccc(C(=O)NC4CCC(N5CCN(CC6CC6)CC5)CC4)cc3OC)nc2N1C(C)C (stereo not drawn) | – | 172 nM (active)
31 | CC(=O)c1cnc2ccc(-c3cc(Cl)c(O)c(Cl)c3)nc2c1NC1CCC(CN(C)C)CC1 (stereo not drawn) | – | 1400 nM (active)
32 | Nc1ccn([C@@H]2O[C@H](CO)[C@@H](O)C2(F)F)c(=O)n1 | – | 17.2 nM (active)
33 | Cc1ccc(NC(=O)c2ccc(CN3CCN(C)CC3)cc2)cc1Nc1nccc(-c2cccnc2)n1 | -24.7% (inactive) | –
